The target in assay [1] is human Sirtuin 3 (SIRT3), SIRT3 (gene 23410) (UniProt Q9NTG7). In words: NVS_ENZ_hSIRT3: NovaScreen (NVS) Enzymatic Assay for human Sirtuin 3 (SIRT3) (AID 2283222). A digest of the protocol:
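Cell-free enzyme assay with recombinant protein and fluorescent substrate, product separated by electrophoretic mobility shift; read 1 hour after dosing. Screened in duplicate at 25 uM, then singleton concentration-response up to 50 uM; loss of signal versus DMSO.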

The target in assay [2] is human Tyrosine Protein Kinase Receptor Tie-2 (Tie2), TEK (gene 7010) (UniProt Q02763). In words: NVS_ENZ_hTie2: NovaScreen (NVS) Enzymatic Assay for human Tyrosine Protein Kinase Receptor Tie-2 (Tie2) (AID 2283225). The procedure, abridged: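 Substrate and product were separated by mobility shift and detected by fluorescence after a 1-hour reaction with recombinant Tie2. Chemicals passing a 25 uM single-point screen were titrated to a maximum of 50 uM. Results were normalized to DMSO baseline.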

Assay [3] addresses rabbit Imidazoline 2 Central (I2C), CKB (gene 100009085) (UniProt P00567). In words: NVS_ENZ_rabI2C: NovaScreen (NVS) Enzymatic Assay for rabbit Imidazoline 2 Central (I2C) (AID 2283228). The procedure, abridged: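 Rabbit brain membranes, cell-free; readout by filter-based scintillation counting 1.5 hours after dosing, loss of signal vs DMSO. Initial duplicate test at 25 uM, then concentration-response with 50 uM top concentration.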

Assay [4] concerns the target rat Acetylcholinesterase (AChE), Ache (gene 83817) (UniProt P37136). In words: NVS_ENZ_rAChE: NovaScreen (NVS) Enzymatic Assay for rat Acetylcholinesterase (AChE) (AID 2283233). A digest of the protocol: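 Compounds first screened at 25 uM in duplicate, then those passing threshold tested in concentration series up to 50 uM, against AChE from rat brain membranes. Enzyme activity read by absorbance at 0.33 h; inhibition scored versus DMSO.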

Assay [5] has as its target human Vascular Endothelial Growth Factor Receptor 2 (VEGFR2), KDR (gene 3791) (UniProt P35968). In words: NVS_ENZ_hVEGFR2: NovaScreen (NVS) Enzymatic Assay for human Vascular Endothelial Growth Factor Receptor 2 (VEGFR2) (AID 2283230). A digest of the protocol: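 Cell-free recombinant VEGFR2 kinase, fluorescent substrate with electrophoretic mobility-shift separation; read 1 h after dosing. Screened at 25 uM in duplicate, hits to concentration-response up to 50 uM; loss-of-signal versus DMSO.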

Assay [6] addresses human Sirtuin 1 (SIRT1), SIRT1 (gene 23411) (UniProt Q96EB6). In words: NVS_ENZ_hSIRT1: NovaScreen (NVS) Enzymatic Assay for human Sirtuin 1 (SIRT1) (AID 2283219). The procedure, abridged: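 Cell-free recombinant SIRT1 with a fluorescent substrate; substrate and product separated by electrophoretic mobility shift and read by fluorescence intensity, 1 h after dosing. Primary screen at 25 uM in duplicate; hits re-run in concentration-response up to 50 uM, relative to DMSO.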

In assay [7] the target is human SRC Proto-Oncogene, Non-receptor Tyrosine Kinase (SRC), SRC (gene 6714) (UniProt P12931). In words: NVS_ENZ_hSRC: NovaScreen (NVS) Enzymatic Assay for human SRC Proto-Oncogene, Non-receptor Tyrosine Kinase (SRC) (AID 2283223). The procedure, abridged:
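Compounds passing 30% inhibition at 25 uM (duplicate) were titrated to a top concentration of 50 uM. Enzyme activity read by fluorescence with mobility-shift substrate/product separation after 1 h; DMSO baseline.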

The test system of assay [8] is rat Monoamine Oxidase, MAO-A, Peripheral (MAOAP), gene 29253. In words: NVS_ENZ_rMAOAP: NovaScreen (NVS) Enzymatic Assay for rat Monoamine Oxidase, MAO-A, Peripheral (MAOAP) (AID 2283237). The procedure, abridged:
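Scintillation counting tracked MAO-A activity in a cell-free rat liver mitochondrial membrane prep, read 1.17 hours after compound addition. Single-point duplicate testing at 25 uM preceded concentration-response follow-up; activity was fitted relative to DMSO.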

For assay [9], the target named is human Sirtuin 2 (SIRT2), SIRT2 (gene 22933) (UniProt Q8IXJ6). In words: NVS_ENZ_hSIRT2: NovaScreen (NVS) Enzymatic Assay for human Sirtuin 2 (SIRT2) (AID 2283217). The procedure, abridged: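 Single-point duplicate screen at 25 uM, then concentration-response (max 50 uM) for chemicals passing threshold. Enzyme activity of recombinant human SIRT2 measured after 1 hr by fluorescence with mobility-shift separation of product; DMSO baseline.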

In assay [10] the target is human Vascular Endothelial Growth Factor Receptor 1 (VEGFR1), FLT1 (gene 2321) (UniProt P17948). In words: NVS_ENZ_hVEGFR1: NovaScreen (NVS) Enzymatic Assay for human Vascular Endothelial Growth Factor Receptor 1 (VEGFR1) (AID 2283226). The procedure, abridged:
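Kinase activity of recombinant human VEGFR1 was read by fluorescence after electrophoretic separation of product from substrate, 1 h post-dosing; initial duplicate single-point testing at 25 uM, followed by concentration-series follow-up, with DMSO as baseline.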

Assay [11] has as its target human Vascular Endothelial Growth Factor Receptor 3 (VEGFR3), FLT4 (gene 2324) (UniProt P35916). In words: NVS_ENZ_hVEGFR3: NovaScreen (NVS) Enzymatic Assay for human Vascular Endothelial Growth Factor Receptor 3 (VEGFR3) (AID 2283229). The procedure, abridged: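 Chemicals first run in duplicate at 25 uM, with actives re-tested in concentration series to a top of 50 uM. Recombinant VEGFR3 activity measured after 1 h via fluorescence with mobility-shift product separation; inhibition fitted relative to DMSO.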

Assay [12] deals with rat Monoamine Oxidase, MAO-B, Central (MAOBC), Maob (gene 25750) (UniProt P19643). In words: NVS_ENZ_rMAOBC: NovaScreen (NVS) Enzymatic Assay for rat Monoamine Oxidase, MAO-B, Central (MAOBC) (AID 2283238). The procedure, abridged:
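Actives from a duplicate 25 uM screen went on to singleton concentration-response with a 50 uM maximum. Enzyme source was rat brain tissue MAO-B, assayed cell-free. Radiolabelled product was counted by scintillation 1.17 h post-dose, with signal loss relative to DMSO.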

The target of assay [13] is sheep Cyclooxygenase-1 (Cox1), PTGS1 (gene 443551) (UniProt P05979). In words: NVS_ENZ_oCOX1: NovaScreen (NVS) Enzymatic Assay for sheep Cyclooxygenase-1 (Cox1) (AID 2283239).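 Note: actives reduce cyclooxygenase activity so potencies are for inhibitors.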 The procedure, abridged:
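Absorbance read-out of cyclooxygenase activity in a cell-free preparation from sheep seminal vesicles, taken 0.66 hour after dosing. Initial testing was in duplicate at 25 uM, and confirmatory testing was run in concentration series.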

Assay [14] has as its target rat Adenylate Cyclase, Forskolin Stimulated, Adcy5 (gene 64532) (UniProt Q04400). In words: NVS_ENZ_rACFSKBinding: NovaScreen (NVS) Enzymatic Assay for rat Adenylate Cyclase, Forskolin Stimulated (AID 2283232). A digest of the protocol: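 Chemicals were first tested at 25 uM in duplicate, then hits run as concentration series with top concentration 50 uM. Enzyme source was rat forebrain membranes; radiometric filter read-out after 1 h, referenced to DMSO.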

Assay [15] has as its target bovine Dopamine Receptor (DR), Non-selective Binding, DRD1 (gene 281125) (UniProt Q95136). In words: NVS_GPCR_bDR_NonSelective: NovaScreen (NVS) G Protein-Coupled Receptor Assay for bovine Dopamine Receptor (DR), Non-selective Binding (AID 2283241). A digest of the protocol: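 Filter-based radioligand binding with bovine striatal membrane, incubated 1 h; DMSO as negative baseline. Initial duplicate single-point test at 25 uM preceded concentration series for actives.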

The source of these data is PubChem BioAssay (EPA / NIEHS).

Structures are written as SMILES. Records with an inconclusive call do not appear. Active and inactive are the calls of the source. Rule for the calls: active = hit-call score of the fitted dose curve at least 0.9, where 1 is the maximum; inconclusive = response in the unintended direction; inactive = score below 0.9.

rabbit Imidazoline 2 Central (I2C), CKB (gene 100009085), sequence (P00567 whole entry, looked up): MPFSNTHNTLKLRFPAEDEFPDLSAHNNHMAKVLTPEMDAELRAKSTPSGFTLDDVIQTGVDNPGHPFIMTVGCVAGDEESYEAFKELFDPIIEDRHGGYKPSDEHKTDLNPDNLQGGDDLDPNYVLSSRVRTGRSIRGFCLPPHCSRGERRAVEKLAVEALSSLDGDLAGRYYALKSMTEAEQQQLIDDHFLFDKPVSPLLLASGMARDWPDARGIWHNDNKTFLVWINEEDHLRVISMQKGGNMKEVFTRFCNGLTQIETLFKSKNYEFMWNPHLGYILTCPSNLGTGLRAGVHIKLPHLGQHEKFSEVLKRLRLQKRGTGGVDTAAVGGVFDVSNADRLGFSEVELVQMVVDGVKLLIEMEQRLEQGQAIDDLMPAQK
human Vascular Endothelial Growth Factor Receptor 2 (VEGFR2), KDR (gene 3791), sequence (P35968 whole entry, looked up): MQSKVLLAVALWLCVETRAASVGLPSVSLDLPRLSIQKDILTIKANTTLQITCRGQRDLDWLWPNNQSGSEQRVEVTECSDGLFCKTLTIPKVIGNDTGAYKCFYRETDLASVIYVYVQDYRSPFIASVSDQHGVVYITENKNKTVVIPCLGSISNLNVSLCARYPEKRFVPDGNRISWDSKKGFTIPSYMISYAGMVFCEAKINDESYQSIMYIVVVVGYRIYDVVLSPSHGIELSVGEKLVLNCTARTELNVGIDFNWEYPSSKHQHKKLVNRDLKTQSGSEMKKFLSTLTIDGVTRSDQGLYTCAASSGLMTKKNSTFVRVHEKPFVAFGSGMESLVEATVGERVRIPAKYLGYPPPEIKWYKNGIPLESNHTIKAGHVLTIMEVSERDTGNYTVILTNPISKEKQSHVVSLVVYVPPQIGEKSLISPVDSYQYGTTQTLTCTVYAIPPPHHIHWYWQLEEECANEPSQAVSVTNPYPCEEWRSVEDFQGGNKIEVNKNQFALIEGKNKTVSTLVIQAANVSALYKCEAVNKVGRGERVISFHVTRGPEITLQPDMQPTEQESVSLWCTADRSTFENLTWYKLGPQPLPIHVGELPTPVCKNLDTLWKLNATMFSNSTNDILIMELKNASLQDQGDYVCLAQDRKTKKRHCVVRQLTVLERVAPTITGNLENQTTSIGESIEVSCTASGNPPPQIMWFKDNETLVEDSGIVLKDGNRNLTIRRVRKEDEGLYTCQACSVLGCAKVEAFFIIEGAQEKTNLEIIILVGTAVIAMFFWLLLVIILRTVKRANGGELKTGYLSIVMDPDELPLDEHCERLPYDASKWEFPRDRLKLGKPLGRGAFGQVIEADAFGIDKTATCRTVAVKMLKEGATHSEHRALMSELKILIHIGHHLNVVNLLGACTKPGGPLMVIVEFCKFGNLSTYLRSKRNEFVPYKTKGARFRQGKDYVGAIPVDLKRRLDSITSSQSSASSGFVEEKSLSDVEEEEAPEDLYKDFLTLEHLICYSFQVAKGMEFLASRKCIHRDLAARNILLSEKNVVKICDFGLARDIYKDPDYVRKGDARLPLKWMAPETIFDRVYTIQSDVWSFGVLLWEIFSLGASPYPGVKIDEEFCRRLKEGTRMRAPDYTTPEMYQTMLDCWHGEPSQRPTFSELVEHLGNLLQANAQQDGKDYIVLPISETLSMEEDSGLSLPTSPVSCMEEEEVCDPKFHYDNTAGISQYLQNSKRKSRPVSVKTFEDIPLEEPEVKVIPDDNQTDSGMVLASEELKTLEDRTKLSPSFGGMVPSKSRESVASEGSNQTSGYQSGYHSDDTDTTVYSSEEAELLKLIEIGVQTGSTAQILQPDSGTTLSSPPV
human Tyrosine Protein Kinase Receptor Tie-2 (Tie2), TEK (gene 7010), sequence (Q02763 whole entry, looked up): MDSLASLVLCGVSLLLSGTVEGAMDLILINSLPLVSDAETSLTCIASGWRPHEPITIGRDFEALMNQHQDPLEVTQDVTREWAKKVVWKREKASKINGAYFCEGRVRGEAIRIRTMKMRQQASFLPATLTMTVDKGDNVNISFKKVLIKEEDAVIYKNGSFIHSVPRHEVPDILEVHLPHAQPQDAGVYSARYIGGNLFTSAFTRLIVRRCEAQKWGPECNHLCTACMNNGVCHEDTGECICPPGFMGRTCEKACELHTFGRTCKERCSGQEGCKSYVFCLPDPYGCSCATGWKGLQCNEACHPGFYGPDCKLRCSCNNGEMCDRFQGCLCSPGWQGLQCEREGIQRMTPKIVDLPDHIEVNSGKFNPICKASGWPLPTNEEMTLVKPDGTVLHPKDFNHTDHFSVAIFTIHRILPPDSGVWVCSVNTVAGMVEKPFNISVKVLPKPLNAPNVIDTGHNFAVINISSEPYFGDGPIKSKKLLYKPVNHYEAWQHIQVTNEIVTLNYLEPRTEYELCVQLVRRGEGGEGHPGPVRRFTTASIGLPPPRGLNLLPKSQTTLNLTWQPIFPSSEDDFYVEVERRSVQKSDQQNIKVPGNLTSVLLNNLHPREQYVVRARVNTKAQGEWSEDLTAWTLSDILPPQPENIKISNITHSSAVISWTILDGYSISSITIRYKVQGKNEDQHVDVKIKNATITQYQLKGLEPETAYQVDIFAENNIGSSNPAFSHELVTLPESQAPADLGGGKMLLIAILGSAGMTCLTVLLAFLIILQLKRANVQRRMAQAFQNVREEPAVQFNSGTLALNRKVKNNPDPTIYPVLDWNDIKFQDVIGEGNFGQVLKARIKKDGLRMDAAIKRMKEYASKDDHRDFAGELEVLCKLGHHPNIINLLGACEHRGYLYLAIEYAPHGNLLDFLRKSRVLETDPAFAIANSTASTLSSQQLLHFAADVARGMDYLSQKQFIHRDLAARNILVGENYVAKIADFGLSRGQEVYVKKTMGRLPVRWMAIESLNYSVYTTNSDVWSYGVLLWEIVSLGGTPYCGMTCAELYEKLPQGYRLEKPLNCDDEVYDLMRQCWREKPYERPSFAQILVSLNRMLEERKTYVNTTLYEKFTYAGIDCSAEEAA
human Sirtuin 3 (SIRT3), SIRT3 (gene 23410), sequence (Q9NTG7 whole entry, looked up): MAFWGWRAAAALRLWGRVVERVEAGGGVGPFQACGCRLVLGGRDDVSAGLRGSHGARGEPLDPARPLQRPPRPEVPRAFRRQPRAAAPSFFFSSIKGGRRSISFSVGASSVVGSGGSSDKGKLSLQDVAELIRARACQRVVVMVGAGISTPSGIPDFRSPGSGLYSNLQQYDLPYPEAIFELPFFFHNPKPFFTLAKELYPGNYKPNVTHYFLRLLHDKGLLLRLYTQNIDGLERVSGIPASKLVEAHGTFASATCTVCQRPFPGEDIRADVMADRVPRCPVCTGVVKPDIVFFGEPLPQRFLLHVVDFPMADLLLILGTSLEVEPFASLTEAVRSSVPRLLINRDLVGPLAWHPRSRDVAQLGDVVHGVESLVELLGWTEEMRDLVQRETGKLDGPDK
rat Adenylate Cyclase, Forskolin Stimulated, Adcy5 (gene 64532), sequence (Q04400 whole entry, looked up): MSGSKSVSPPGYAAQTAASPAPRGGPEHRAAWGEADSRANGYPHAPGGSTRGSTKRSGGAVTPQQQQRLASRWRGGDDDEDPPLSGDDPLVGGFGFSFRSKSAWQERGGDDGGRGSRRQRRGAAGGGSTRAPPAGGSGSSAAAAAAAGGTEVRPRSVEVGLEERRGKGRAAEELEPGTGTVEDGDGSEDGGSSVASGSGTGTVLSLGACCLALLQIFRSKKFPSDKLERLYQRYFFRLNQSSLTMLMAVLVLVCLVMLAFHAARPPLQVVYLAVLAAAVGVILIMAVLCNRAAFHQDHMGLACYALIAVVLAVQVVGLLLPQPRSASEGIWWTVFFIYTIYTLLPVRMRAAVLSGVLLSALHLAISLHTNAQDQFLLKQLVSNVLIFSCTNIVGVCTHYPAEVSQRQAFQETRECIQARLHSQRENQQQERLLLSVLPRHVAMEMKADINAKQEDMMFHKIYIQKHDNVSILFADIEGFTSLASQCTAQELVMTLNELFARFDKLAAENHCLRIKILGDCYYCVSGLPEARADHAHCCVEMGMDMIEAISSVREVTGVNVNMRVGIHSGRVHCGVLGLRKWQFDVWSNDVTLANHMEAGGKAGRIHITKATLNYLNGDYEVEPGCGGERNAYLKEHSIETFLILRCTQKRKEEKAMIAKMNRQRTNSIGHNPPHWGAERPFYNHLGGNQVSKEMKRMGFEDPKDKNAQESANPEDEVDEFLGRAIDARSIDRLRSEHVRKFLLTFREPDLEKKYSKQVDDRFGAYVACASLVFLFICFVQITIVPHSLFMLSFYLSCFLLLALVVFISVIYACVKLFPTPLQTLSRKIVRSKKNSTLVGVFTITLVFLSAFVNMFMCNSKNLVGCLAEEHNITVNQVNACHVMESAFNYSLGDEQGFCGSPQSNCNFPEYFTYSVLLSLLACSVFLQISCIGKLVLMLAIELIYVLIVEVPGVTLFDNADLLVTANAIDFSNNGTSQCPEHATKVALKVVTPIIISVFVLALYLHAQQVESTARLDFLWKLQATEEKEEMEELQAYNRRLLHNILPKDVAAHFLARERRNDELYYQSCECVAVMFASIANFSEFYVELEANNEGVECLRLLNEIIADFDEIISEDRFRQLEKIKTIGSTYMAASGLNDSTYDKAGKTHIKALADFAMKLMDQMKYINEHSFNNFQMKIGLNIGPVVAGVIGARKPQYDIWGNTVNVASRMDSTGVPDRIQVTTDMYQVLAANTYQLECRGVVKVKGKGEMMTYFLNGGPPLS
human Sirtuin 2 (SIRT2), SIRT2 (gene 22933), sequence (Q8IXJ6 whole entry, looked up): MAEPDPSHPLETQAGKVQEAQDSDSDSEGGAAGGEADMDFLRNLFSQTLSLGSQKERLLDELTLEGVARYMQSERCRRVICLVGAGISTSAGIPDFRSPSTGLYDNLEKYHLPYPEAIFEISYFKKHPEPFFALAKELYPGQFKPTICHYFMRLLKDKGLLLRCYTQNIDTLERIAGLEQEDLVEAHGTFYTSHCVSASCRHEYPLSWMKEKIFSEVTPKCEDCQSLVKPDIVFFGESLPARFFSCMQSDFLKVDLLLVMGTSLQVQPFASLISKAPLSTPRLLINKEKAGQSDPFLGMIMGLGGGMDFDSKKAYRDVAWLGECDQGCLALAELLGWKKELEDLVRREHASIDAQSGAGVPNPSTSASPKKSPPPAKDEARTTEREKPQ

For `O=C(Oc1ccc(Br)cc1)N1CCN2CCC1CC2`, the compound was classed as inactive in [1] and in assay [2]. Turning to `CN(C)C(=O)Nc1ccc(Cl)cc1`, the compound was classed as inactive in assay [3] and in [4].

As to `CC(C)(OOC(C)(C)c1ccccc1)c1ccccc1`, the result in [5] was inactive. With `Clc1ccc(C(c2ccc(Cl)cc2)C(Cl)(Cl)Cl)cc1`, the half-maximal activity concentration (AC50) in assay [6] is 25 µM (active). Also, the result in assay [5] was inactive. For `CC(C)(C)C(O)(CCc1ccc(Cl)cc1)Cn1cncn1` (stereo not given), the result in assay [7] and in assay [2] was inactive. In the case of `Nc1ccc([N+](=O)[O-])cc1`, in [3], the compound was called inactive. In addition, in [8], the AC50 is 16.7 µM (active). `CCCCC(CC)COC(=O)c1ccc(C(=O)OCC(CC)CCCC)c(C(=O)OCC(CC)CCCC)c1` (stereo not given): the result in assay [1] and in assay [2] was inactive. On to `CCN(CC)N=O`, for which the compound was called inactive in assay [9], in assay [2], in assay [10] and in assay [5]. On to `COc1cc(C=O)cc2c1[C@H](COC(N)=O)[C@]1(OC(C)=O)ON2C[C@H]2[C@@H]1N2C(C)=O`, for which the outcome in assay [11] and in assay [5] was inactive. Regarding `Cc1ccc(N=C=O)cc1N=C=O`, in assay [9], the concentration at half-maximal activity (AC50) was 25 µM (active). On to `ClC1=C(Cl)[C@]2(Cl)[C@H]3[C@H]([C@@H]4C=C[C@H]3C4)[C@@]1(Cl)C2(Cl)Cl`, for which the result in assay [5] was inactive. Regarding `Clc1ccc(Cl)c(Cl)c1`, the compound was called inactive in assay [6] and in assay [5]. For the compound `Nc1ccc(N=Nc2ccccc2)cc1`, in [3], the outcome was inactive. The results for the concentration at half-maximal activity (AC50) in assay [8], in assay [12] and in [13] were 18.3 µM (active), 25 µM (active) and 4.49 µM (active), respectively.

As for `ClCCOCCCl`, the result in [1], in assay [7] and in assay [13] was inactive. With `c1ccc(NNc2ccccc2)cc1`, the result in assay [5] was inactive. `CNC(=O)Oc1cccc2c1OC(C)(C)C2`: in assay [5], the outcome was inactive.

With `O=[N+]([O-])C(Br)(CO)CO`, in [14], the AC50 was 21.3 µM (active). As for `CCCCCCCCn1sccc1=O`, in assay [14], the concentration at half-maximal activity (AC50) is 26 µM (active). Consider `[Cl-].[Cl-].[Hg+2]`, for which the half-maximal activity concentration (AC50) in [15] is 11.6 µM (active).
